How the values were obtained:
Assay in all cases: DAPPL (digital affinity profiling via proximity ligation, sequencing); 10 mM Tris-HCl pH 7.5, 50 mM NaCl, 1 mM DTT, 4% glycerol, room temperature, 30 min; GST-TFs on glutathione beads, 16-mer random dsDNA library, 0.1% formaldehyde crosslink after washing; high values mean tight binding
FEV = molecular target: T1, FEV (Homo sapiens, UniProt Q99581 1-238); conditions: protein: recombinant; tags: N-terminal GST; dsDNA, one strand shown
T1 sequence: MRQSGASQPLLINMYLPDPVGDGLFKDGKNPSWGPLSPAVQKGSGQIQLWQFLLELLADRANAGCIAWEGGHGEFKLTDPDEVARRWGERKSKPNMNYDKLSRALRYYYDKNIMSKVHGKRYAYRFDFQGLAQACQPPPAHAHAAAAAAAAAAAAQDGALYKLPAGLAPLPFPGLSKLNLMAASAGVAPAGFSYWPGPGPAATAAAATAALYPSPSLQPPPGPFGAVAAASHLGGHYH
Summary of the method: (§1)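 Each value of binding signal is a hexamer's read frequency for a factor divided by the same hexamer's frequency in the tag-only sample. Barcoded, bead-captured GST fusions of human transcription factors made in yeast were pooled with that sample and incubated with 200 nmole of a random double-stranded 16-mer DNA library in Tris/NaCl/DTT/glycerol buffer at room temperature for 30 min. Washing, 0.1% formaldehyde crosslinking, proximity ligation, PCR and Illumina NextSeq500 sequencing followed.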

ETV5 = ETV5 (Homo sapiens, UniProt P41161 1-510); conditions: protein: recombinant; tags: N-terminal GST; dsDNA, one strand shown
Summary of the method: as §1

HSF1 = HSF1 (Homo sapiens, UniProt Q00613 1-529); conditions: protein: recombinant; tags: N-terminal GST; chain copies: 3; dsDNA, one strand shown
Summary of the method: as §1

SPIC = molecular target: T2, SPIC (Homo sapiens, UniProt Q8N5J4 1-248); conditions: protein: recombinant; tags: N-terminal GST; dsDNA, one strand shown
T2 sequence: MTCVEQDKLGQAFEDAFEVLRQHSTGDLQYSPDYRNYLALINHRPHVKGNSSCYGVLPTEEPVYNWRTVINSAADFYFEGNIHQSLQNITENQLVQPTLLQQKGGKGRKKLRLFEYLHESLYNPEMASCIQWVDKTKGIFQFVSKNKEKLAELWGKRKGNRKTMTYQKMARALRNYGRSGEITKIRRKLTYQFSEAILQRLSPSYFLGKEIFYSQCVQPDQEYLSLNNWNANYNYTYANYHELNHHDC
Summary of the method: as §1

ELF4 = ELF4 (Homo sapiens, UniProt Q99607 1-663); conditions: protein: recombinant; tags: N-terminal GST; dsDNA, one strand shown
Summary of the method: as §1

ELK4 = molecular target: T3, ELK4 (Homo sapiens, UniProt P28324-2 1-405); conditions: protein: recombinant; tags: N-terminal GST; dsDNA, one strand shown
T3 sequence: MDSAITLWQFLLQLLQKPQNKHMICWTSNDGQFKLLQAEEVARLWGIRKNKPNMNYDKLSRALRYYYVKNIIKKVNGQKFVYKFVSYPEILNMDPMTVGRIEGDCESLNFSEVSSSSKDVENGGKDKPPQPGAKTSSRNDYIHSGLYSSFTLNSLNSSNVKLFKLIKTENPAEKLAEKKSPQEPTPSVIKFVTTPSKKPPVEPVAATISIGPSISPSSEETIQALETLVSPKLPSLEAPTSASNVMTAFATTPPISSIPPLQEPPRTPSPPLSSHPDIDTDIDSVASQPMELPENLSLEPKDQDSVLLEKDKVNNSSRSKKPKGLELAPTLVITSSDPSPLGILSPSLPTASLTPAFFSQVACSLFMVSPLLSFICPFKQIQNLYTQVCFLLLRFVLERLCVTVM
Summary of the method: as §1

ETV2 = molecular target: T4, ETV2 (Homo sapiens, UniProt O00321 1-342); conditions: protein: recombinant; tags: N-terminal GST; dsDNA, one strand shown
T4 sequence: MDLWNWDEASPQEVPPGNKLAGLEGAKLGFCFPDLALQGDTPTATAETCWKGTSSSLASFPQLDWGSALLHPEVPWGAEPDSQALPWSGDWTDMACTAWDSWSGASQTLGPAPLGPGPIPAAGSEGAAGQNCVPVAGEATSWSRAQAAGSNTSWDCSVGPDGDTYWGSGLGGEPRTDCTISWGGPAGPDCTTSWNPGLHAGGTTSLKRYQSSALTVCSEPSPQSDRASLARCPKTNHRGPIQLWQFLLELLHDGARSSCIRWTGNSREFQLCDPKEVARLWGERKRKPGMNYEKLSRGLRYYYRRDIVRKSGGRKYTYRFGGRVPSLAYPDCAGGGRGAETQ
Summary of the method: as §1

ELF3 = molecular target: T5, ELF3 (Homo sapiens, UniProt P78545 1-371); conditions: protein: recombinant; tags: N-terminal GST; dsDNA, one strand shown
T5 sequence: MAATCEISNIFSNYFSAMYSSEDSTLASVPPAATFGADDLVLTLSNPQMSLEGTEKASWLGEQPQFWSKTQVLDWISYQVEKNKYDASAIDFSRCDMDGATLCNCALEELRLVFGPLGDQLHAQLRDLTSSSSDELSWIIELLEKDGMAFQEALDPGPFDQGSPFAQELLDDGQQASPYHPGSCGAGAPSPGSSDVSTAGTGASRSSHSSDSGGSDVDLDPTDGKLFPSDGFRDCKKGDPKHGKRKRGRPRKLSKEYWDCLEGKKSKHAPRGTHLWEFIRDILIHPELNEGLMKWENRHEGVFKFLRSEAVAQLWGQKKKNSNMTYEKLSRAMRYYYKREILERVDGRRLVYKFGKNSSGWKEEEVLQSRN
Summary of the method: as §1

CRX = CRX (Homo sapiens, UniProt O43186 1-299); conditions: protein: recombinant; tags: N-terminal GST; dsDNA, one strand shown
Summary of the method: as §1

ETV1 = ETV1 (Homo sapiens, UniProt P50549 1-477); conditions: protein: recombinant; tags: N-terminal GST; dsDNA, one strand shown
Summary of the method: as §1

ELF4, sequence (Q99607 whole entry): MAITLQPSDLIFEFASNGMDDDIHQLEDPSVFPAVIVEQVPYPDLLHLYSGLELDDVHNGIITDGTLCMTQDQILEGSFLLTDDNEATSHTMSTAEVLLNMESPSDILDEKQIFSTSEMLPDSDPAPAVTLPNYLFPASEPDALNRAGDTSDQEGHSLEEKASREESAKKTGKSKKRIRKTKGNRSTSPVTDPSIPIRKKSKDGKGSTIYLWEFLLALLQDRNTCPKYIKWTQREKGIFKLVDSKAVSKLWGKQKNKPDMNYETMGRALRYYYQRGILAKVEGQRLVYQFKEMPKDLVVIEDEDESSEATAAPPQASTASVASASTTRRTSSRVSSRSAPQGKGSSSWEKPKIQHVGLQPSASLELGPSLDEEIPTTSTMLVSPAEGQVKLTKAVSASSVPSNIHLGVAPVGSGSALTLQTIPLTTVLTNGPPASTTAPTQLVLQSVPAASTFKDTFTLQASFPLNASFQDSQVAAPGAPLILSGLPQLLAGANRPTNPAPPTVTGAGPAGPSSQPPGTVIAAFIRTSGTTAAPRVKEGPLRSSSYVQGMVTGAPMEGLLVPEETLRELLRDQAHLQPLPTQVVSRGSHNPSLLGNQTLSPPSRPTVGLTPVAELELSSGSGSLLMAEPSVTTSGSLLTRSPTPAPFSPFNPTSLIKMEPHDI
ETV5, sequence (P41161 whole entry): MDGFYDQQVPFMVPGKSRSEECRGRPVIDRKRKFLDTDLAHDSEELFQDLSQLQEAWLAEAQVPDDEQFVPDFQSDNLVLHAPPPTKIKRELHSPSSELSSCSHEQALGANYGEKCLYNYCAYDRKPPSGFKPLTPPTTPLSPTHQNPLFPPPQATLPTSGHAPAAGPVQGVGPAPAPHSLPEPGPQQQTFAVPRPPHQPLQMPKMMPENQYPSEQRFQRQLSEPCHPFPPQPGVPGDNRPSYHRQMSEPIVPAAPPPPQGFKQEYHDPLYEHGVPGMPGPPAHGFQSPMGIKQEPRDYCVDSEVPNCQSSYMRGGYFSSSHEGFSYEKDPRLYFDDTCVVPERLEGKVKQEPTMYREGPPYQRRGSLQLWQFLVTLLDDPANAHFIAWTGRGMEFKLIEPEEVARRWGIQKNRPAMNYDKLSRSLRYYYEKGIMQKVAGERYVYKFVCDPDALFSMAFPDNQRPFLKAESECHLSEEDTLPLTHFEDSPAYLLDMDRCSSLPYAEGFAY
ETV1, sequence (P50549 whole entry): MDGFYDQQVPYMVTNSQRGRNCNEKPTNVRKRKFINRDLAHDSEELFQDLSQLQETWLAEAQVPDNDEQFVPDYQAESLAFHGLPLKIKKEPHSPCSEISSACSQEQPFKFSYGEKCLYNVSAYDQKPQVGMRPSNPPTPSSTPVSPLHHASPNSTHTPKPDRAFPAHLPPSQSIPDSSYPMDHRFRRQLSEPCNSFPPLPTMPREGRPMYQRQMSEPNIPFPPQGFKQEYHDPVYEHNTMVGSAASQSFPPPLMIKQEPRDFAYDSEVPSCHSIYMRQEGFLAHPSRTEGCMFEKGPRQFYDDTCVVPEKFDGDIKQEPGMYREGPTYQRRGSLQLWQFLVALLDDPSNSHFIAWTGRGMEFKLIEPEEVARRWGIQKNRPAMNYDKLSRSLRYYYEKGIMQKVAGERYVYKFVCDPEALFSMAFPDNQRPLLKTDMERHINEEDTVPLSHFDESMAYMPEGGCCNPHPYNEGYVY
HSF1, sequence (Q00613 whole entry): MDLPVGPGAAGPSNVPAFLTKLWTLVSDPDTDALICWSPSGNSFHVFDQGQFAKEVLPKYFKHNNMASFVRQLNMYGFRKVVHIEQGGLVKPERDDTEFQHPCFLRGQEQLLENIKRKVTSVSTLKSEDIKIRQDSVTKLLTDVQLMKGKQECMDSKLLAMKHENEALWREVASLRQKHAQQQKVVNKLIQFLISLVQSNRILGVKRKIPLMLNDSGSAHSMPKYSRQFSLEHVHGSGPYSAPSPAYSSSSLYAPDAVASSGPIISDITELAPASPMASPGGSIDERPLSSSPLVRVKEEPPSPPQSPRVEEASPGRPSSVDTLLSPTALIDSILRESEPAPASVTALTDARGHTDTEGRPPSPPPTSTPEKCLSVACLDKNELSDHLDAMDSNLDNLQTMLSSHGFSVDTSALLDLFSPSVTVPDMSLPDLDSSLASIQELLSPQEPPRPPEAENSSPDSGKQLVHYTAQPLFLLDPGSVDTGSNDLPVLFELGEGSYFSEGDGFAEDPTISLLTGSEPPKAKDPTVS
CRX, sequence (O43186 whole entry): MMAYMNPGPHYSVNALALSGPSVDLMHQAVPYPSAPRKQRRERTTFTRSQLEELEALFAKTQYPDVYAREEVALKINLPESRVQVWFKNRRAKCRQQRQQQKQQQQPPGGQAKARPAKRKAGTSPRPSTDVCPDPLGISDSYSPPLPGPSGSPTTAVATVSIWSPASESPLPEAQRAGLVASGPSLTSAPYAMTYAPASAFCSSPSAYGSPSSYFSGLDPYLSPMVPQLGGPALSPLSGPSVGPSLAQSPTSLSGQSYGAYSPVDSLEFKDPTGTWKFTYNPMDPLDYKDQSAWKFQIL

Sequence	binding signal (FEV)	binding signal (ETV5)	binding signal (HSF1)	binding signal (SPIC)	binding signal (ELF4)	binding signal (ELK4)	binding signal (ETV2)	binding signal (ELF3)	binding signal (CRX)	binding signal (ETV1)
CTGTTT	1.41 fold enrichment (6-mer frequency, TF over GST control)	1.42 fold enrichment (6-mer frequency, TF over GST control)	1.13 fold enrichment (6-mer frequency, TF over GST control)	1.31 fold enrichment (6-mer frequency, TF over GST control)	1.38 fold enrichment (6-mer frequency, TF over GST control)	1.29 fold enrichment (6-mer frequency, TF over GST control)	1.4 fold enrichment (6-mer frequency, TF over GST control)	1.14 fold enrichment (6-mer frequency, TF over GST control)	1.08 fold enrichment (6-mer frequency, TF over GST control)	1.5 fold enrichment (6-mer frequency, TF over GST control)
CTTATC	1.2 fold enrichment (6-mer frequency, TF over GST control)	1.13 fold enrichment (6-mer frequency, TF over GST control)	1.6 fold enrichment (6-mer frequency, TF over GST control)	1.34 fold enrichment (6-mer frequency, TF over GST control)	1.12 fold enrichment (6-mer frequency, TF over GST control)	1.18 fold enrichment (6-mer frequency, TF over GST control)	1.03 fold enrichment (6-mer frequency, TF over GST control)	1.14 fold enrichment (6-mer frequency, TF over GST control)	2.44 fold enrichment (6-mer frequency, TF over GST control)	1.18 fold enrichment (6-mer frequency, TF over GST control)
CCCATA	1.24 fold enrichment (6-mer frequency, TF over GST control)	1.23 fold enrichment (6-mer frequency, TF over GST control)	1.14 fold enrichment (6-mer frequency, TF over GST control)	1.31 fold enrichment (6-mer frequency, TF over GST control)	1.32 fold enrichment (6-mer frequency, TF over GST control)	1.06 fold enrichment (6-mer frequency, TF over GST control)	1.3 fold enrichment (6-mer frequency, TF over GST control)	1.33 fold enrichment (6-mer frequency, TF over GST control)	1.24 fold enrichment (6-mer frequency, TF over GST control)	1.24 fold enrichment (6-mer frequency, TF over GST control)
ATTCAC	1.23 fold enrichment (6-mer frequency, TF over GST control)	1.21 fold enrichment (6-mer frequency, TF over GST control)	1.13 fold enrichment (6-mer frequency, TF over GST control)	1.1 fold enrichment (6-mer frequency, TF over GST control)	1.31 fold enrichment (6-mer frequency, TF over GST control)	1.35 fold enrichment (6-mer frequency, TF over GST control)	1.21 fold enrichment (6-mer frequency, TF over GST control)	1.27 fold enrichment (6-mer frequency, TF over GST control)	1.14 fold enrichment (6-mer frequency, TF over GST control)	1.29 fold enrichment (6-mer frequency, TF over GST control)
TGGACT	1.32 fold enrichment (6-mer frequency, TF over GST control)	1.33 fold enrichment (6-mer frequency, TF over GST control)	1.18 fold enrichment (6-mer frequency, TF over GST control)	1.31 fold enrichment (6-mer frequency, TF over GST control)	1.34 fold enrichment (6-mer frequency, TF over GST control)	1.25 fold enrichment (6-mer frequency, TF over GST control)	1.27 fold enrichment (6-mer frequency, TF over GST control)	1.19 fold enrichment (6-mer frequency, TF over GST control)	1.06 fold enrichment (6-mer frequency, TF over GST control)	1.33 fold enrichment (6-mer frequency, TF over GST control)
GAATAA	1.08 fold enrichment (6-mer frequency, TF over GST control)	1.09 fold enrichment (6-mer frequency, TF over GST control)	1.62 fold enrichment (6-mer frequency, TF over GST control)	1.17 fold enrichment (6-mer frequency, TF over GST control)	1.13 fold enrichment (6-mer frequency, TF over GST control)	1.04 fold enrichment (6-mer frequency, TF over GST control)	1.13 fold enrichment (6-mer frequency, TF over GST control)	1.12 fold enrichment (6-mer frequency, TF over GST control)	1.57 fold enrichment (6-mer frequency, TF over GST control)	1.03 fold enrichment (6-mer frequency, TF over GST control)
CTAATA	1.16 fold enrichment (6-mer frequency, TF over GST control)	1.21 fold enrichment (6-mer frequency, TF over GST control)	1.55 fold enrichment (6-mer frequency, TF over GST control)	1.29 fold enrichment (6-mer frequency, TF over GST control)	1.18 fold enrichment (6-mer frequency, TF over GST control)	1.1 fold enrichment (6-mer frequency, TF over GST control)	1.24 fold enrichment (6-mer frequency, TF over GST control)	1.16 fold enrichment (6-mer frequency, TF over GST control)	2.09 fold enrichment (6-mer frequency, TF over GST control)	1.22 fold enrichment (6-mer frequency, TF over GST control)
ATTTCA	1.25 fold enrichment (6-mer frequency, TF over GST control)	1.27 fold enrichment (6-mer frequency, TF over GST control)	1.26 fold enrichment (6-mer frequency, TF over GST control)	1.18 fold enrichment (6-mer frequency, TF over GST control)	1.27 fold enrichment (6-mer frequency, TF over GST control)	1.27 fold enrichment (6-mer frequency, TF over GST control)	1.28 fold enrichment (6-mer frequency, TF over GST control)	1.16 fold enrichment (6-mer frequency, TF over GST control)	1.22 fold enrichment (6-mer frequency, TF over GST control)	1.25 fold enrichment (6-mer frequency, TF over GST control)
TAACTA	1.25 fold enrichment (6-mer frequency, TF over GST control)	1.29 fold enrichment (6-mer frequency, TF over GST control)	1.51 fold enrichment (6-mer frequency, TF over GST control)	1.36 fold enrichment (6-mer frequency, TF over GST control)	1.48 fold enrichment (6-mer frequency, TF over GST control)	1.26 fold enrichment (6-mer frequency, TF over GST control)	1.49 fold enrichment (6-mer frequency, TF over GST control)	1.33 fold enrichment (6-mer frequency, TF over GST control)	1.87 fold enrichment (6-mer frequency, TF over GST control)	1.24 fold enrichment (6-mer frequency, TF over GST control)
AACCTC	1.18 fold enrichment (6-mer frequency, TF over GST control)	1.22 fold enrichment (6-mer frequency, TF over GST control)	1.17 fold enrichment (6-mer frequency, TF over GST control)	1.4 fold enrichment (6-mer frequency, TF over GST control)	1.2 fold enrichment (6-mer frequency, TF over GST control)	1.26 fold enrichment (6-mer frequency, TF over GST control)	1.32 fold enrichment (6-mer frequency, TF over GST control)	1.28 fold enrichment (6-mer frequency, TF over GST control)	1.11 fold enrichment (6-mer frequency, TF over GST control)	1.24 fold enrichment (6-mer frequency, TF over GST control)
CTTGCT	1.25 fold enrichment (6-mer frequency, TF over GST control)	1.39 fold enrichment (6-mer frequency, TF over GST control)	1.24 fold enrichment (6-mer frequency, TF over GST control)	1.52 fold enrichment (6-mer frequency, TF over GST control)	1.35 fold enrichment (6-mer frequency, TF over GST control)	1.34 fold enrichment (6-mer frequency, TF over GST control)	1.58 fold enrichment (6-mer frequency, TF over GST control)	1.52 fold enrichment (6-mer frequency, TF over GST control)	1.18 fold enrichment (6-mer frequency, TF over GST control)	1.36 fold enrichment (6-mer frequency, TF over GST control)
AACAAA	1.2 fold enrichment (6-mer frequency, TF over GST control)	1.11 fold enrichment (6-mer frequency, TF over GST control)	1.18 fold enrichment (6-mer frequency, TF over GST control)	1.14 fold enrichment (6-mer frequency, TF over GST control)	1.16 fold enrichment (6-mer frequency, TF over GST control)	1.17 fold enrichment (6-mer frequency, TF over GST control)	1.26 fold enrichment (6-mer frequency, TF over GST control)	1.21 fold enrichment (6-mer frequency, TF over GST control)	1.14 fold enrichment (6-mer frequency, TF over GST control)	1.19 fold enrichment (6-mer frequency, TF over GST control)
ACTGCT	1.48 fold enrichment (6-mer frequency, TF over GST control)	1.41 fold enrichment (6-mer frequency, TF over GST control)	1.19 fold enrichment (6-mer frequency, TF over GST control)	1.56 fold enrichment (6-mer frequency, TF over GST control)	1.3 fold enrichment (6-mer frequency, TF over GST control)	1.54 fold enrichment (6-mer frequency, TF over GST control)	1.26 fold enrichment (6-mer frequency, TF over GST control)	1.32 fold enrichment (6-mer frequency, TF over GST control)	1.21 fold enrichment (6-mer frequency, TF over GST control)	1.33 fold enrichment (6-mer frequency, TF over GST control)
AAAACA	1.34 fold enrichment (6-mer frequency, TF over GST control)	1.31 fold enrichment (6-mer frequency, TF over GST control)	1.25 fold enrichment (6-mer frequency, TF over GST control)	1.42 fold enrichment (6-mer frequency, TF over GST control)	1.39 fold enrichment (6-mer frequency, TF over GST control)	1.22 fold enrichment (6-mer frequency, TF over GST control)	1.34 fold enrichment (6-mer frequency, TF over GST control)	1.38 fold enrichment (6-mer frequency, TF over GST control)	1.13 fold enrichment (6-mer frequency, TF over GST control)	1.37 fold enrichment (6-mer frequency, TF over GST control)

Reference: paper PMC7862700, “An all-to-all approach to the identification of sequence-specific readers for epigenetic DNA modifications on cytosine”
